Bioassay records: PubChem BioAssay, National Center for Advancing Translational Sciences (NCATS)
GALK inhibitor – blocks human galactokinase activity; P51570; Purified GALK, Kinase-Glo residual ATP luminescence; Potency, µM (top dose mostly 57.5 µM), inactives show top-dose activity change, negative = inhibition, hits mostly inhibitors; hit rate 0.007% among 270,000; note: potency is the fitted concentration of half-maximal effect; % is set by controls: 0 for no effect and ±100 for the full control effect
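Quantitative HTS: GALK 5 nM, ATP 35 uM, galactose 100 uM, 1 h room temperature, then luciferase-based ATP detection.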
D1 ag – activates the human D1 dopamine receptor | P21728 | HEK293 T-REx D1 cells, calcium flux, agonist mode | activation, % at 2 µM | hit rate 1% among 360,000; in the data active = activation above about 30%; note: 0% is about no effect
Target sequence (P21728 whole entry, looked up): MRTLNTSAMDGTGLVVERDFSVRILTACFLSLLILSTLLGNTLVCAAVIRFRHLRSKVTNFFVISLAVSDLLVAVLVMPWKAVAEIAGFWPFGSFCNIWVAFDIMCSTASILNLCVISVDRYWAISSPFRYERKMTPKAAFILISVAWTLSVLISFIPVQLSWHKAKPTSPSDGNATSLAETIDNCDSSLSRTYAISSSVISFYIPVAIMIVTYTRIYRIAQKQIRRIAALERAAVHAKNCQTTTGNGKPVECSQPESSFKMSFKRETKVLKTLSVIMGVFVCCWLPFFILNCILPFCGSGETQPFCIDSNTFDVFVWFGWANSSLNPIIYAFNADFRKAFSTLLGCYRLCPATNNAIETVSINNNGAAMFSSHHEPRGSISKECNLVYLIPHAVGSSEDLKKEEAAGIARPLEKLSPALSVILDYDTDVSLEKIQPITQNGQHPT
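Agonism was scored from calcium flux recorded over 180 s (1 read/s) after pintool compound addition, following a 10-cycle baseline. Cells were inducible force-coupled HEK293 TREx D1, plated overnight at 30 C and loaded with no-wash calcium dye.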
D1 potentiator – enhances dopamine response at the human D1 receptor. P21728. HEK293 TREx D1 cells, calcium flux, dopamine EC20 potentiation. potentiation, % at 10 µM. hit rate 0.036% among 360,000. AID 504651; in the data active = potentiation above about 30%; note: 0% is about no effect
D1 antagonist – antagonists of human D1 dopamine receptor. activity change, negative = inhibition, % at 10 µM. HEK293 TREx D1 cells, calcium flux, dopamine EC80; active compounds read low. hit rate 3.2% among 360,000. P21728. AID 504652; in the data active = activity change below about -30%; note: % is set by controls: 0 for no effect and ±100 for the full control effect
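Inducible Hek293 Trex D1 cells (tetracycline, overnight, 30 C). Calcium dye 30–90 min RT. Antagonist mode: EC80 dopamine added after 180 s compound read.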
Eya2 phos inh – inhibitors of human Eya2 phosphatase activity | hit rate 0.006% among 330,000 | recombinant Eya2, OMFP fluorescence dephosphorylation (OMFP is methylfluorescein phosphate) | O00167 | Potency, µM (highest dose often 76.9 µM), inactives show at the highest dose activity, negative = inhibition, usual class: inhibitors; note: potency is the fitted concentration of half-maximal effect; % is set by controls: 0 for no effect and ±100 for the full control effect
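Eya2 protein (added as 0.2 uM solution) was preincubated with compound for 10 min at ambient temperature in 50 mM HEPES pH 7.5, 50 mM NaCl, 5 uM MgCl2, 0.05% BSA, 1 mM DTT. OMFP (added at 50 uM) then reacted 10 min; fluorescence read at 485/525 nm.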
USP2a inh – USP2a (human) protease inhibition; Potency, µM (series often up to 38.3 µM), without a hit: at the top dose activity change, negative = inhibition, actives largely listed as inhibitors; hit rate 0.01% among 330,000; AID 463254; USP2 core, Ub-CHOP2 coupled fluorogenic reporter, 485/531; O75604;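 note: potency is the fitted concentration of half-maximal effect; plate controls were DMSO wells for no effect and full inhibition by NEM control for full effect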
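USP2 core (10nM final) preincubated 30min RT with compound in 20mM Tris-HCl pH 8.0, 2mM CaCl2, 2mM beta-mercaptoethanol, 0.05% CHAPS; 25nM Ub-CHOP2 plus 25nM reporter substrate added, fluorescence (Ex485/Em531) read after 60min.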
An asterisk follows results filed as active; ? = inconclusive; nt = not tested or not shown. In the library only some 3.9% were active in any assay of this set; here they are far more common. Unless noted, calls come from the whole dose curve; as a rule, active = well fitted inhibition curve with a large enough effect; inconclusive = small, poorly fitted or top-dose-only effect, or effect the other way; inactive = flat fitted curve, though single readings scatter.

SMILES | GALK inhibitor | D1 ag | D1 potentiator | D1 antagonist | Eya2 phos inh | USP2a inh
COc1ccc(S(=O)(=O)N2CCC(Oc3cccc(C(F)(F)F)c3)CC2)cc1OC | nt | -0.3 | 3.1 | -36.1* | nt | nt
CCCCNCC1CCCO1 (configuration not stated) | -1.8% | 3.7 | -6.3 | -90.5* | ? | 1.8%
CC(CN(C)C)CN1c2ccccc2Sc2ccccc21 (configuration not stated) | nt | 38.3* | -1.1 | -89.5* | 21.8% | 0.4%
COc1ccc2cc(C(=O)N3CCN(Cc4ccc5c(c4)OCO5)CC3)[nH]c2c1 | -9.2% | 32.7* | -5.5 | 9.8 | -1.2% | -1.1%
O=C(CCCc1ccccc1)Nc1ccnn1C1CCN(Cc2ccc(CO)o2)CC1 | 1.9% | 1.2 | 7.0 | -33.7* | -0.7% | 0.7%
COc1cccc(CNS(=O)(=O)c2cc3c(cc2C)NC(=O)CO3)c1 | nt | 5.7 | -9.8 | -32.4* | 9.7% | 0.1%
COc1ccc(CCN2C(=O)NC(NC(=O)c3ccccc3OC)(C(F)(F)F)C2=O)cc1OC (configuration not stated) | nt | -1.3 | 0.9 | -5.9 | nt | nt
COC(=O)c1cc2oc(C)cc2n1CC(=O)Nc1ccc(C(C)C)cc1 | nt | 0.7 | -3.0 | 1.5 | nt | nt
CCc1ccccc1NC(=O)Cn1nnc(C(=O)OC)c1C(=O)OC | nt | 1.1 | 7.3 | -28.7 | nt | nt
Cc1cc(-n2c(C)nc3ccccc3c2=O)ccc1NC(=O)C(F)(F)F | nt | 0.8 | 2.2 | nt | nt | nt
CCCOc1ccc(Br)cc1/C=N/O | 2.3% | 42.6* | -11.8 | -18.2 | nt | nt
CN1CCN(c2ccccc2NC(=O)c2ccc(-c3ccc(Cl)c(Cl)c3)o2)CC1 | -1.4% | -0.2 | 0.5 | 32.0 | 18.7% | 3.4%
CC(=O)c1cc2ccc(O)cc2oc1=O | -3.0% | 37.8* | 0.5 | 5.1 | 14.7% | 4.3%
O=C1CCCN2N=C(SCC(=O)Nc3ccc(Cl)cc3)SC2=N1 | -0.6% | 9.9 | -5.2 | -9.3 | -1.1% | -0.5%
N#C/C(C(=O)Nc1ccc(Cl)cc1)=C(/S)Nc1ccccc1 | -2.7% | 24.7 | -4.2 | 0.6 | -7.3% | -13.7%
COc1ccc(Cl)cc1NC(=O)NC(C)c1ccncc1 (configuration not stated) | -0.8% | 1.7 | -2.0 | 3.6 | 1.0% | 4.7%
CC(C)c1ccc(NC(=O)Cn2c(=O)n(CC3CCC(C(=O)NCCc4ccccc4)CC3)c(=O)c3ccccc32)cc1 (configuration not stated) | nt | 0.0 | -0.9 | 9.8 | nt | nt
Cc1ccc(C)c(S(=O)(=O)N2CCN(C(=O)CSc3ccccc3F)CC2)c1 | -2.9% | 30.8* | -8.3 | -27.4 | 1.4% | 1.6%
COc1ccc(N2CCN(C(=O)NC3CC(=O)N(c4ccc(OC)cc4)C3)CC2)cc1 (configuration not stated) | 0.7% | 4.7 | -6.5 | -44.5* | 2.0% | -1.2%
CCCOC(=O)c1ccc(NC(=O)/C=C/c2cccs2)cc1 | nt | 7.8 | -1.8 | -42.7* | 6.7% | 1.7%
O=C(CCCn1c(=O)c2sccc2n(Cc2ccc(Cl)cc2)c1=O)NCc1ccc2c(c1)OCO2 | nt | 3.4 | -0.9 | 10.2 | nt | nt
CCOC(=O)c1ccccc1NC(=O)Cn1c(=O)n(-c2cccc(C)c2)c(=O)c2c1c1cc(C)ccc1n2C | nt | -0.4 | 0.9 | 8.7 | nt | nt
CCc1ccc(OCC(=O)N(Cc2ccc(C)o2)C2CCS(=O)(=O)C2)cc1 (configuration not stated) | nt | 17.1 | -1.9 | -0.7 | nt | nt
CCOC(=O)c1ccc(NC(=O)c2cc(OC)c(OC)c(OC)c2Br)cc1 | 1.5% | 1.7 | -6.1 | -1.5 | 0.5% | 2.2%
COc1cc(C(=O)NNC(=S)NC(=O)c2ccc(F)cc2)cc(OC)c1OC | nt | 44.3* | -2.9 | -4.3 | 2.5% | -5.6%
SMILES | GALK inhibitor | D1 ag | D1 potentiator | D1 antagonist | Eya2 phos inh | USP2a inh
COc1ccc(NC(=O)CCC(=O)OCc2ccc([N+](=O)[O-])cc2)cc1 | 1.3% | 1.7 | 0.3 | -31.4* | -2.8% | -0.5%
Cn1cnc(C(=O)N2CCN(c3ccccc3)CC2)c1C(=O)N1CCN(c2ccccc2)CC1 | nt | -0.8 | -1.7 | -39.1* | 5.9% | -1.1%
CCC(C)NC(=O)Cn1ncc2c([nH]c3ccc(C)cc32)c1=O (configuration not stated) | nt | 1.8 | 3.5 | -25.8 | nt | nt
COc1cccc(C(=O)CN2CCN(S(=O)(=O)c3ccc(Cl)cc3)CC2)c1 | nt | 1.4 | -0.1 | -2.1 | nt | nt
CN(C)CCn1c2c(c(SCC(=O)Nc3cccc(C(F)(F)F)c3)nc1=O)CCCC2 | nt | 12.3 | 4.3 | 2.8 | -14.6% | -0.6%
O=C(Nc1ccnn1C1CCN(Cc2ccccc2OCCO)CC1)c1cccc(F)c1 | -6.9% | 2.7 | -1.8 | 6.3 | -6.3% | 0.9%
Cc1ccc(CN2C(=O)N(c3ccc(C)c(Cl)c3)S(=O)(=O)c3ccccc32)cc1 | nt | 4.3 | -1.6 | -17.1 | nt | nt
Cc1ccc(Oc2nnc(-c3cccs3)c3ccccc23)cc1C | 0.2% | 1.0 | -6.0 | -31.6* | 3.2% | -0.3%
O=C1c2ccccc2C2(c3ccccc3)N1CCN2C(=O)C(Cl)(Cl)Cl (configuration not stated) | 3.8% | 0.2 | -2.6 | -7.1 | -2.1% | 4.2%
CC(C)CNc1nc(Oc2ccc(=O)n(C)n2)nc(N2CCOCC2)n1 | -0.3% | 3.3 | -12.3 | -43.3* | -8.4% | 2.7%
CCN(CC)CCNC(=O)c1ccc(NC(=O)c2cccc(S(=O)(=O)Nc3ccc(C)cc3)c2)cc1 | -0.6% | 1.2 | -18.6 | -77.0* | -24.3% | -1.1%
O=c1[nH]cnc2scc(C3COc4ccccc4O3)c12 (configuration not stated) | 4.1% | 47.2* | -2.6 | -17.8 | -2.6% | -5.8%
O=C(Nc1ccc(CN2CCOCC2)cc1)c1ccco1 | -2.5% | 2.1 | -3.6 | -35.4* | -7.0% | -0.9%
O=C(NCCN1CCOCC1)c1ccc(-c2ccccc2)cc1 | -0.4% | 4.1 | 5.0 | -36.3* | 18.8% | -0.1%
CN1CCN(CCC=C2c3ccccc3Sc3ccc(S(=O)(=O)N(C)C)cc32)CC1 | nt | 39.7* | -2.8 | -97.5* | 10.8% | 0.7%
O=C(NC1CCCC1)C(c1ccsc1)N(C(=O)Cc1cccs1)c1ccc(F)cc1 (configuration not stated) | 2.7% | 1.1 | -9.2 | -7.1 | -2.1% | -0.9%
O=C(Nc1ccc(CN2CCS(=O)(=O)CC2)cc1)c1ccc(C(F)(F)F)cc1 | nt | 14.1 | -12.8 | -46.3* | ? | 5.7%
CC(=O)c1c(C)[nH]c(C(=O)CN2CCN(S(=O)(=O)c3ccccc3[N+](=O)[O-])CC2)c1C | nt | 7.0 | -4.1 | -30.6* | 11.4% | 0.1%
